Laboratory results: paper PMC8384837, “Expanding the binding specificity for RNA recognition by a PUF domain”

Key:
Assay in all cases: yeast three-hybrid, YBZ-1, SC-Leu-His + 0.5 mM 3-AT, 4 days
Details in all cases: tags: N-Gal4 AD-HA kept; label: inside an RPR1-promoter hybrid RNA with tandem MS2 sites; ssRNA
PUM1 PUF domain R5-RSG = PUM1 PUF domain R5-RSG (Homo sapiens, UniProt Q14671 828-1176, C1007R;R1008S;Q1011G)
Outline: (§1)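 Pumilio-1 PUF domain libraries, randomized (NNK) at the three base-contacting residues of each repeat, were co-expressed with matching RNA elements from a centromeric plasmid in strain YBZ-1 (LexA–MS2 coat fusion, HIS3 reporter). Transformants were plated on SC-Leu (input) and SC-Leu-His + 0.5 mM 3-AT (selection) for four days, and repeat regions were PCR-amplified and Illumina-sequenced. The interaction score is the log2 change in variant frequency from input to selection, with pseudocount 1 where absent.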

PUM1 PUF domain R7-RRT = PUM1 PUF domain R7-RRT (Homo sapiens, UniProt Q14671 828-1176, S1079R;N1080R;E1083T)
Outline: as §1

PUM1 PUF domain R8-RFS = PUM1 PUF domain R8-RFS (Homo sapiens, UniProt Q14671 828-1176, N1122R;Y1123F;Q1126S)
Outline: as §1

PUM1 PUF domain R1-NFV = PUM1 PUF domain R1-NFV (Homo sapiens, UniProt Q14671 828-1176, S863N;R864F;Q867V)
Outline: as §1

PUM1 PUF domain R1-AWR = PUM1 PUF domain R1-AWR (Homo sapiens, UniProt Q14671 828-1176, S863A;R864W;Q867R)
Outline: as §1

PUM1 PUF domain R7-GPR = PUM1 PUF domain R7-GPR (Homo sapiens, UniProt Q14671 828-1176, S1079G;N1080P;E1083R)
Outline: as §1

PUM1 PUF domain R7-QRR = PUM1 PUF domain R7-QRR (Homo sapiens, UniProt Q14671 828-1176, S1079Q;N1080R;E1083R)
Outline: as §1

PUM1 PUF domain R3-IFL = PUM1 PUF domain R3-IFL (Homo sapiens, UniProt Q14671 828-1176, C935I;R936F;Q939L)
Outline: as §1

PUM1 PUF domain R3-KSD = PUM1 PUF domain R3-KSD (Homo sapiens, UniProt Q14671 828-1176, C935K;R936S;Q939D)
Outline: as §1

PUM1 PUF domain R6-QYG = target: T1, PUM1 PUF domain R6-QYG (Homo sapiens, UniProt Q14671 828-1176, N1043Q;Q1047G)
T1 sequence: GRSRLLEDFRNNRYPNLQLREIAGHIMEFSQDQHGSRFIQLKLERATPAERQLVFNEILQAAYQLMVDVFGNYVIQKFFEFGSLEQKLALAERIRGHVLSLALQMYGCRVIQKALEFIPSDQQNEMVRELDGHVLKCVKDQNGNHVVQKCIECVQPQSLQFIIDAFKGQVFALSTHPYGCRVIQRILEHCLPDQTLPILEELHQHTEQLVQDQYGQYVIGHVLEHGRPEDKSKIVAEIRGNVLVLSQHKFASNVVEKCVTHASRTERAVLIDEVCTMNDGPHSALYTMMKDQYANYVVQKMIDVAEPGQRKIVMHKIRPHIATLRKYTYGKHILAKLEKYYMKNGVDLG
Outline: as §1

GGCUAGAACUAGUGGAUCCCCCGGCGCCCGGCGGCUCGAGCCCGGGUAAGUGUUAAUAGUCUGCAUGCCGCCGGGCGCCAUGCCUGCAGGUCGACUCUAGAAAACAUG
binding signal (PUM1 PUF domain R5-RSG): 2.84 log2 enrichment (interaction score)

GGCUAGAACUAGUGGAUCCCCCGGCGCCCGGCGGCUCGAGCCCGGGUAAGUUUAAAUAGUCUGCAUGCCGCCGGGCGCCAUGCCUGCAGGUCGACUCUAGAAAACAUG
binding signal (PUM1 PUF domain R7-RRT): 4.83 log2 enrichment (interaction score)

GGCUAGAACUAGUGGAUCCCCCGGCGCCCGGCGGCUCGAGCCCGGGUAAGUGUCAAUAGUCUGCAUGCCGCCGGGCGCCAUGCCUGCAGGUCGACUCUAGAAAACAUG
binding signal (PUM1 PUF domain R5-RSG): 3.08 log2 enrichment (interaction score)

GGCUAGAACUAGUGGAUCCCCCGGCGCCCGGCGGCUCGAGCCCGGGUAAGCGUAAAUAGUCUGCAUGCCGCCGGGCGCCAUGCCUGCAGGUCGACUCUAGAAAACAUG
binding signal (PUM1 PUF domain R8-RFS): 5.73 log2 enrichment (interaction score)

GGCUAGAACUAGUGGAUCCCCCGGCGCCCGGCGGCUCGAGCCCGGGUAAGUGUAAAUUGUCUGCAUGCCGCCGGGCGCCAUGCCUGCAGGUCGACUCUAGAAAACAUG
binding signal (PUM1 PUF domain R1-NFV): 5.68 log2 enrichment (interaction score)
binding signal (PUM1 PUF domain R1-AWR): 1.06 log2 enrichment (interaction score)

GGCUAGAACUAGUGGAUCCCCCGGCGCCCGGCGGCUCGAGCCCGGGUAAGUCUAAAUAGUCUGCAUGCCGCCGGGCGCCAUGCCUGCAGGUCGACUCUAGAAAACAUG
binding signal (PUM1 PUF domain R7-GPR): 3.96 log2 enrichment (interaction score)
binding signal (PUM1 PUF domain R7-RRT): 4.42 log2 enrichment (interaction score)
binding signal (PUM1 PUF domain R7-QRR): 3.77 log2 enrichment (interaction score)

GGCUAGAACUAGUGGAUCCCCCGGCGCCCGGCGGCUCGAGCCCGGGUAAGUGUAAAUCGUCUGCAUGCCGCCGGGCGCCAUGCCUGCAGGUCGACUCUAGAAAACAUG
binding signal (PUM1 PUF domain R1-AWR): 4.26 log2 enrichment (interaction score)

GGCUAGAACUAGUGGAUCCCCCGGCGCCCGGCGGCUCGAGCCCGGGUAAGUGUAAUUAGUCUGCAUGCCGCCGGGCGCCAUGCCUGCAGGUCGACUCUAGAAAACAUG
binding signal (PUM1 PUF domain R3-IFL): 3.79 log2 enrichment (interaction score)
binding signal (PUM1 PUF domain R3-KSD): 2.88 log2 enrichment (interaction score)

GGCUAGAACUAGUGGAUCCCCCGGCGCCCGGCGGCUCGAGCCCGGGUAAGUGUAAAUAGUCUGCAUGCCGCCGGGCGCCAUGCCUGCAGGUCGACUCUAGAAAACAUG
binding signal (PUM1 PUF domain R8-RFS): 6.27 log2 enrichment (interaction score)
binding signal (PUM1 PUF domain R6-QYG): 3.17 log2 enrichment (interaction score)
